In PubChem BioAssay (NCI):
Values joined by “and” are separate entries in the source; they are usually repeats but may differ in a detail not shown here. Equal entries are not always repeated. About 83,000 compounds went through this panel and 20% of them were active in at least one assay; those are over-represented in the sample as a whole.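 For each line, cells grew in 96-well plates with the test compound present at a single concentration for 48 hours.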 A number with no mark means an inactive call. Active and inactive are the calls of the source. Rule for the calls: active = growth percent below 10; inactive = the rest.

What follows are compounds tested on MDA-MB-468 breast (assay: NCI-60 one-dose screen, 48 h (100 = growth as untreated, 0 = no growth, -100 = all killed)). Conditions: 10 µM unless noted.
`COC(=O)CNC(=O)C(=O)c1c(O)c(O)c(C(C)C)c2cc(C)c(-c3c(C)cc4c(C(C)C)c(O)c(O)c(C(=O)C(=O)NCC(=O)OC)c4c3O)c(O)c12` gave a growth of 15.8%.
In the case of `N[C@@H](Cc1cn(-c2c3ccccc3nc3ccccc23)nn1)C(=O)O`, the growth is reported as 96.8%.
Compound `COc1ccc2c(c1)Oc1nc(N)c(C#N)c(N)c1C2Sc1ccc(O)cc1` (stereo unspecified) has a growth of 18.8%.
Compound `CCOc1ccccc1/C=N\Nc1ccc(S(=O)(=O)c2ccc(N/N=C/c3ccccc3OCC)cc2)cc1` has a growth of 96.8%.
`Cc1cc(N(CCCNc2ccnc3cc(Cl)ccc23)Cc2ccccn2)nc(N2CCOCC2)n1` showed a growth of 78.8%.
Compound `Cc1ccc(/C(C#N)=C/c2ccc3c(c2)OCO3)cc1` has a growth of 43.9%.
Compound `Cc1cc2c(cc1C)Nc1sc(NC(=O)CN3CCN(C)CC3)nc1C(=O)N2` has a growth of 105%.
With `O=S(=O)(NCCCNc1nccc(-c2c(-c3cccc(O)c3)nc3occn23)n1)c1ccc(Cl)cc1` the growth was 105%.
In the case of `CC(=O)Cc1nsc(NC(=O)c2ccoc2COc2ccccc2)n1`, the growth is reported as 124%.
For `CCCCCc1ccnc(CC(=O)c2ccc(OC)cc2)c1`, the growth was 65.5%.
`Cc1cc2nc(NC(=O)CN3CCN(CCN4C(=O)c5cccc6cccc(c56)C4=O)CC3)sc2cc1C` was tested, and the growth was 86.3%.
In the case of `Cc1ccc(NC(=O)c2sc3nc4c(cc3c2N)C(=O)CCC4)cc1Cl`, the growth is reported as 105%.
With `CCN(CC)c1ccc(/C=C/c2cc(C)c3ccccc3n2)cc1` the growth was 1.02% (active).
With `O=C(C[n+]1ccn(CC(OCc2ccc(Cl)cc2Cl)c2ccc(Cl)cc2Cl)c1)c1ccc(F)cc1` (stereo unspecified) the growth was -77.2% (active).
`CCCCN(CCCC)CCc1c(C)cc(C)c(CCN(CCCC)CCCC)c1O` was tested, and the growth was 0.281% (active).
`Nc1ccccc1SC(CC(=O)c1ccccc1)c1cccc([N+](=O)[O-])c1` (stereo unspecified) was tested, and the growth was 85.9% and 77.9%.
With `CC(=O)c1c[nH]c2ccc(-c3ccnc(Nc4ccc(NC(=O)c5cccc(F)c5)c(CN5CCOCC5)c4)n3)cc12` the growth was -32.9% (active).
For `C=C1C(=O)O[C@H]2[C@H]1CC/C(COC(=O)/C=C\C(=O)NCc1ccc(Cn3c(=O)sn(-c4ccc(OC)cc4)c3=O)cc1)=C\CC[C@@]1(C)O[C@@H]21`, the growth was -81.7% (active).
`COC(=O)C12C3C(=O)N(c4ccc(OC)cc4)C(=O)C3C(c3cn(-c4ccccc4)nc3C)N1[C@H](c1cn(-c3ccccc3)nc1C)[C@@H]1C(=O)N(c3ccc(OC)cc3)C(=O)[C@@H]12` (stereo partly specified) was tested, and the growth was 97.4%.
For `COc1cc(Cn2c(SCC(=O)Nc3cc(OC)c(OC)c(OC)c3)nc3ccccc3c2=O)cc(OC)c1OC`, the growth was 72.7%.
Compound `Nc1cccc2c1CN(C1CCC(=O)NC1=O)C2=O` (stereo unspecified) has a growth of 84%.
In the case of `CCNC(=O)Nc1ncccc1OCc1ccc(F)cc1`, the growth is reported as 101%.
For `N#Cc1cccc(NC(=O)c2cc(-c3ccc(F)cc3F)ccc2O)c1`, the growth was -4.46% (active) and -3.84% (active).
With `Cc1ccnc2c(OCc3ccccc3)cccc12` the growth was 34.2%.
With `O=C1/C(=C/c2ccc([N+](=O)[O-])s2)Oc2ccccc21` the growth was -34.1% (active).
For `COc1ccc(Cn2cc3c(c2-c2ccc(OC)cc2)CCc2cnoc2-3)cc1`, the growth was -7.25% (active).
In the case of `CC(C)(C)c1[nH]nc2c1C(c1cc3ccccc3[nH]c1=O)Nc1cc(C(=O)Nc3ccc(Cl)cc3)ccc1N2` (stereo unspecified), the growth is reported as -15.9% (active).
`COc1ccc2c(c1)/C(=C\c1sc(=S)[nH]c1O)C(C(=O)O)=N2` showed a growth of 98.2%.
For `C[C@]12CC[C@@H]3c4cc(OC(F)F)c(O)cc4CC[C@H]3[C@@H]1CC[C@@H]2OS(N)(=O)=O`, the growth was -18.9% (active).
With `c1csc(-c2ccc(CNc3c4ccccc4nc4ccccc34)cc2)c1` the growth was -72.5% (active).
`COc1ccc2c(c1)CCCC21C(=O)Nc2ccccc21` (stereo unspecified) showed a growth of 103%.
`N#Cc1c(Nc2cccc(Cl)c2)sc(C(=O)c2cc3cc(Cl)ccc3o2)c1N` was tested, and the growth was 100%.
With `Fc1ccc(-c2nn3c(-c4cc(C(F)(F)F)cc(C(F)(F)F)c4)nnc3s2)cc1` the growth was 25.5%.
With `O=C(Oc1ccc[nH]c1=O)c1cc([N+](=O)[O-])cc([N+](=O)[O-])c1` the growth was 119%.
Work on `O=C(/C=C/C12c3ccccc3C(c3ccccc31)C1C(=O)NC(=O)C12)c1ccco1` (stereo unspecified) yielded a growth of 21.8%.
For `O=C(N/N=C/c1ccc([N+](=O)[O-])o1)c1ccc(O)cc1`, the growth was 12.8%.
